Measured values reported in PubChem BioAssay (Tox21).
Unmarked numbers belong to inactive results. Inconclusive results are not listed. Entries that show only a call come without a potency. The source made the active and inactive calls. Unless noted, calls come from the whole dose curve; as a rule, active = well fitted curve in the direction sought with a large enough effect in the repeat runs; inconclusive = weak or mixed curves; inactive = no such curve, though single readings can be large; an effect the other way counts as inactive or inconclusive.

What was measured:
[1] = qHTS assay to identify small molecule HDAC inhibitors (AID 1259364); note: nearly all actives have a fitted effect of over 45% in size; note: potency is the fitted concentration of half-maximal effect
Method in brief: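 Homogeneous cell-based luminescent assay of endogenous class I/II HDAC activity; HCT-116 cells, 2 h compound exposure, 30 min HDAC-Glo development at RT.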

[2] = qHTS assay to identify small molecule HDAC inhibitors - cell viability counter screen (AID 1259365); note: series mostly up to about 92 µM; nearly all actives have a fitted effect of over 50% in size
Method in brief: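 CellTiter-Glo luminescence (30 min, room temperature) reported viability after a 2 h compound exposure at 37 C. Cells: wild-type HCT-116, 1,500 per well, seeded the night before.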

[3] = qHTS assay to identify small molecule agonists of the sonic hedgehog signaling (Shh) pathway - cell viability counter screen (AID 1259366); note: nearly all actives have a fitted effect of over 50% in size
Method in brief: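 Cytotoxicity counter screen: CellTiter-Fluor reagent added after 23 h compound exposure, then 1 h at 37C and fluorescence read. Cells were 3T3 Gli1-Luc, seeded 2,000 per well and dosed 4 h post-plating.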

[4] = qHTS assay to identify small molecule antagonists of the sonic hedgehog signaling (Shh) pathway - cell viability counter screen (AID 1259367); note: nearly all actives have a fitted effect of over 55% in size
Method in brief: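 After a 4 hr settling period, 3T3 Gli1-Luc cells were treated with DMSO-dissolved chemicals and conditioned medium, kept 24 hr at 37C in 5% CO2, and assayed for viability by CellTiter-Fluor fluorescence following 1 hr reagent incubation.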

[5] = qHTS assay to identify small molecule agonists of the sonic hedgehog signaling (Shh) pathway (AID 1259368; calls by dose curve;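 note: NIH/3T3-derived 3T3Gli1-Luc cells carrying a stable Gli1-driven firefly luciferase reporter; series mostly up to about 92 µM; nearly all actives have a fitted effect of over 15% in size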)
Method in brief: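 Steps: seed 3T3 Gli1-Luc cells, incubate 4 hr at 37 C, pin-transfer compounds in DMSO alongside a positive control, incubate 24 hr, add luciferase detection reagent, wait 30 min at room temperature, read luminescence.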

[6] = qHTS assay to identify small molecule antagonists of the sonic hedgehog signaling (Shh) pathway (AID 1259369; calls by dose curve; note: nearly all actives have a fitted effect of over 45% in size)
Method in brief: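 Inhibition of Shh signalling is measured as reduced Gli1-response-element firefly luciferase output in an NIH/3T3-derived stable reporter clone stimulated with conditioned medium for 24hr.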

[7] = molecular target: Estrogen receptor beta (Homo sapiens) (UniProt Q92731); experiment: qHTS assay to identify small molecule agonists of the estrogen receptor beta (ER-beta) signaling pathway (AID 1259377; active = well fitted activation curve with a large enough effect in the signal ratio in the repeat runs, not every such curve was filed as active; the % refers to the signal ratio; note: potency is the fitted concentration of half-maximal effect)
Method in brief: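 Ratiometric beta-lactamase FRET read-out came after 2 h substrate loading at room temperature. It followed 16 h compound treatment at 37C of GripTite HEK293T cells carrying a UAS-bla reporter, plated in 2% charcoal-stripped FBS medium.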

[8] = qHTS assay to identify small molecule agonists of the androgen receptor (AR) signaling pathway in the presence of an antagonist - cell viability counter screen (AID 1259379);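 note: MDA-kb2 human breast cancer cells carrying an MMTV luciferase reporter; series mostly up to about 92 µM; nearly all actives have a fitted effect of over 25% in size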
Method in brief: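 Fluorescence from CellTiter-Fluor, added after 15 hr and read 1 hr later, gave cell viability. Cells were MDA-kb2 exposed to compounds (15 concentrations) in the presence of 3.0uM nilutamide at 37C, 0% CO2.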

[9] = qHTS assay to identify small molecule agonists of the estrogen receptor beta (ER-beta) signaling pathway - cell viability counter screen (AID 1259380); note: nearly all actives have a fitted effect of over 30% in size
Method in brief: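 Same-well viability counter screen. Cells: ER-beta-UAS-bla HEK293T, plated 6 hr before compound, in 2% charcoal-stripped FBS. Compound exposure 16 hr, 37C; viability by CellTiter-Glo luminescence after 30 min at room temperature.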

[10] = molecular target: Estrogen receptor beta (Homo sapiens) (UniProt Q92731); experiment: qHTS assay to identify small molecule antagonists of the estrogen receptor beta (ER-beta) signaling pathway (AID 1259378; active = well fitted inhibition curve with a large enough effect in the signal ratio in the repeat runs, not every such curve was filed as active; the % refers to the signal ratio)
Method in brief: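 ER-beta-UAS-bla HEK293T (GripTite) cells in 2% charcoal-stripped FBS medium were preincubated 6 hr at 37C, dosed with compound, then stimulated with 1 nM E2 (final) for 16 hr; beta-lactamase reporter read by B/G FRET fluorescence after 2 hr substrate loading.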

Chain of Estrogen receptor beta (Homo sapiens) (Q92731 whole entry, looked up): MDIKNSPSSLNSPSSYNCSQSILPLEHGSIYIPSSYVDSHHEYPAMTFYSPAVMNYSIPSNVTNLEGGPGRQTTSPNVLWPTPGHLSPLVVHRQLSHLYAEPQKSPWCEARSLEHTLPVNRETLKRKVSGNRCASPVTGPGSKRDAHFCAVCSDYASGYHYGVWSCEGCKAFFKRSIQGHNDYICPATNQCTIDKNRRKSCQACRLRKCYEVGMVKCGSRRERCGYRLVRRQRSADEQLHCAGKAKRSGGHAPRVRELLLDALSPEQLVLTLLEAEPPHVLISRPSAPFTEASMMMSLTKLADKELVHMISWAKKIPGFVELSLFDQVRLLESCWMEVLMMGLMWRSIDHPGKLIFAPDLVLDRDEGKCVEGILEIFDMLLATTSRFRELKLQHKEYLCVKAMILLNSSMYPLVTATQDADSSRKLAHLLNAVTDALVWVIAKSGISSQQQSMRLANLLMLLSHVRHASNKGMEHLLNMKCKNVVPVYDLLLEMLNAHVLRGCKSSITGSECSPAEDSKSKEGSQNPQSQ

Compound	Potency [1]	outcome [2]	outcome [3]	outcome [4]	outcome [5]	Potency [6]	Potency [7]	outcome [8]	outcome [9]	Potency [10]
O=C(O)CNC(=O)CNC(=O)CNC(=O)CSC(=O)c1ccccc1	inactive	inactive	inactive	inactive	inactive	inactive	inactive	inactive	inactive	–
OCCN1CCOCC1	inactive	inactive	inactive	inactive	inactive	inactive	–	inactive	inactive	inactive
C=Cc1ccc(C(C)(C)C)cc1	inactive	inactive	inactive	inactive	inactive	inactive	–	inactive	inactive	–
CO[Si](CCCn1c(=O)n(CCC[Si](OC)(OC)OC)c(=O)n(CCC[Si](OC)(OC)OC)c1=O)(OC)OC	inactive	inactive	inactive	inactive	inactive	inactive	–	inactive	–	–
CC1(C)[C@H]2CC[C@](C)(C2)[C@H]1O	inactive	inactive	inactive	inactive	inactive	inactive	–	inactive	inactive	–
COc1ccc(CCO)cc1	inactive	inactive	inactive	inactive	inactive	inactive	–	inactive	–	inactive
CCN(CC)CCN	inactive	inactive	inactive	inactive	inactive	inactive	–	inactive	–	inactive
Cn1nnc2c(C(N)=O)ncn2c1=O	inactive	inactive	inactive	inactive	inactive	inactive	–	inactive	inactive	inactive
COc1cc(OC)nc(O[C@H](C(=O)O)C(OC)(c2ccccc2)c2ccccc2)n1	inactive	inactive	inactive	inactive	inactive	inactive	–	inactive	inactive	inactive
CC(C)(CO)C(O)C(=O)NCCCO (stereo not given)	inactive	inactive	inactive	inactive	inactive	inactive	–	inactive	inactive	inactive
COc1cc(/C=C/C(N)=O)cc(OC)c1OC	inactive	inactive	inactive	inactive	inactive	inactive	–	inactive	inactive	inactive
CCNC(=O)NCc1cccc(Cl)c1	inactive	inactive	inactive	inactive	inactive	inactive	–	inactive	–	–
CC(=O)C1C(=O)C=C(C)OC1=O (stereo not given)	inactive	inactive	inactive	inactive	inactive	inactive	–	inactive	inactive	inactive
CC(C)C[C@@H]1[C@H](c2ccccc2)OC(=O)N1CCCN1CCCCCC1	inactive	inactive	inactive	inactive	inactive	inactive	–	inactive	–	inactive
N#Cc1cscn1	inactive	inactive	inactive	inactive	inactive	inactive	inactive	inactive	inactive	–
CC(C)OC(=O)OCOP(=O)(CO[C@H](C)Cn1cnc2c(N)ncnc21)OCOC(=O)OC(C)C	inactive	inactive	inactive	inactive	inactive	inactive	inactive	inactive	inactive	–
C=C(C)[C@@H]1CC=C(C)CC1	inactive	inactive	inactive	inactive	inactive	inactive	–	inactive	inactive	–
COC(=O)c1ccccc1C(=O)O	inactive	inactive	inactive	inactive	inactive	inactive	–	inactive	–	inactive
CC(C)=CCC[C@@](C)(O)[C@H]1CC=C(C)CC1	inactive	inactive	inactive	inactive	inactive	inactive	–	inactive	inactive	inactive
Fc1ccccc1	inactive	inactive	inactive	inactive	inactive	inactive	–	inactive	–	–
CNCCS(=O)(=O)O	inactive	inactive	inactive	inactive	inactive	inactive	–	inactive	inactive	inactive
CC(O)CC(C)O (stereo not given)	inactive	inactive	inactive	inactive	inactive	inactive	–	inactive	inactive	–
CC(C)(C)NC[C@H](O)COc1cccc2c1CCCC2=O	inactive	inactive	inactive	inactive	inactive	–	–	inactive	–	inactive
NCc1ccc(S(N)(=O)=O)cc1	inactive	inactive	inactive	inactive	inactive	–	inactive	inactive	–	inactive
CC(=O)OC(C)=O	inactive	inactive	inactive	inactive	inactive	inactive	–	inactive	inactive	–
Cc1ccc2c(c1)C(=O)c1ccccc1C2=O	1210 nM (active)	inactive	inactive	inactive	inactive	–	–	inactive	–	inactive
CCO[Si](CC)(OCC)OCC	inactive	inactive	inactive	inactive	inactive	–	inactive	inactive	inactive	inactive
CCC(=O)Oc1ccc2c(c1)CC[C@@H]1[C@@H]2CC[C@@]2(C)[C@H]1C[C@@H](OC(=O)CC)[C@@H]2OC(=O)CC	inactive	inactive	inactive	inactive	inactive	–	21.1 nM (active)	inactive	–	–
